Reference: ChEMBL document CHEMBL3988442, “University of Dundee, Small-Polar-MMV Screening Library” (2021)
For some of these results: Entries with a potency or affinity are not part of this list.

What was measured:
Design in all cases: scale not given: direction of the effect not stated beside the values
[1] = molecular target: Protein translocase subunit SecA (Escherichia coli (strain K12)) (UniProt P10408); experiment: Assay to Identify E. coli SecA ATPase Inhibitors; type: functional; conditions: 30 µM
Protein translocase subunit SecA (Escherichia coli (strain K12)), sequence (P10408 whole entry): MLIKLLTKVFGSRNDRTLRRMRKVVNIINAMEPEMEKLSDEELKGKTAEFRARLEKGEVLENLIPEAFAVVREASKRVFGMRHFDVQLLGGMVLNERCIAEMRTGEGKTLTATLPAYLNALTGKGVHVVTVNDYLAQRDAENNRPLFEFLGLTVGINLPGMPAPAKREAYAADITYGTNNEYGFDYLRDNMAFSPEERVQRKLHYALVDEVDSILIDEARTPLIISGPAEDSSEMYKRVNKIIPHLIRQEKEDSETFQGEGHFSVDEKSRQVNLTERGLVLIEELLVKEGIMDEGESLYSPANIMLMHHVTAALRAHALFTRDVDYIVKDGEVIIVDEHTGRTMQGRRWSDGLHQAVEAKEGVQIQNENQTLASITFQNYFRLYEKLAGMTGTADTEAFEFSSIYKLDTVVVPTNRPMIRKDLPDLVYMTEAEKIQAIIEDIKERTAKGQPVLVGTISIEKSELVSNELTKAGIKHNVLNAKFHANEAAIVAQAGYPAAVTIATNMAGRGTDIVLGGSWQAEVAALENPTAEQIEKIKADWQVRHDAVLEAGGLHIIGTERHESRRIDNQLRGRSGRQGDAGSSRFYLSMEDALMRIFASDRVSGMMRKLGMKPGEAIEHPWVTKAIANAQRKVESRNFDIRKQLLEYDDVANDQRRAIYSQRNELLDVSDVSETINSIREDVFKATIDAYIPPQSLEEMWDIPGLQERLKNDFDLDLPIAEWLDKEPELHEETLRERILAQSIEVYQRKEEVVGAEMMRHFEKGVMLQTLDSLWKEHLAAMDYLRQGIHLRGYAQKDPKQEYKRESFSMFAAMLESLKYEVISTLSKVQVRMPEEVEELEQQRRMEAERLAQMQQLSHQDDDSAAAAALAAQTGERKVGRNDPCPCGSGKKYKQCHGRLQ

[2] = molecular target: T1, Ubiquitin-activating enzyme e1, putative (Leishmania donovani (strain BPK282A1)) (UniProt E9BSI1); experiment: Leishmania donovani Ubiquitin Activating Enzyme (LdE1); type: functional; conditions: 30 µM
T1 sequence (whole entry): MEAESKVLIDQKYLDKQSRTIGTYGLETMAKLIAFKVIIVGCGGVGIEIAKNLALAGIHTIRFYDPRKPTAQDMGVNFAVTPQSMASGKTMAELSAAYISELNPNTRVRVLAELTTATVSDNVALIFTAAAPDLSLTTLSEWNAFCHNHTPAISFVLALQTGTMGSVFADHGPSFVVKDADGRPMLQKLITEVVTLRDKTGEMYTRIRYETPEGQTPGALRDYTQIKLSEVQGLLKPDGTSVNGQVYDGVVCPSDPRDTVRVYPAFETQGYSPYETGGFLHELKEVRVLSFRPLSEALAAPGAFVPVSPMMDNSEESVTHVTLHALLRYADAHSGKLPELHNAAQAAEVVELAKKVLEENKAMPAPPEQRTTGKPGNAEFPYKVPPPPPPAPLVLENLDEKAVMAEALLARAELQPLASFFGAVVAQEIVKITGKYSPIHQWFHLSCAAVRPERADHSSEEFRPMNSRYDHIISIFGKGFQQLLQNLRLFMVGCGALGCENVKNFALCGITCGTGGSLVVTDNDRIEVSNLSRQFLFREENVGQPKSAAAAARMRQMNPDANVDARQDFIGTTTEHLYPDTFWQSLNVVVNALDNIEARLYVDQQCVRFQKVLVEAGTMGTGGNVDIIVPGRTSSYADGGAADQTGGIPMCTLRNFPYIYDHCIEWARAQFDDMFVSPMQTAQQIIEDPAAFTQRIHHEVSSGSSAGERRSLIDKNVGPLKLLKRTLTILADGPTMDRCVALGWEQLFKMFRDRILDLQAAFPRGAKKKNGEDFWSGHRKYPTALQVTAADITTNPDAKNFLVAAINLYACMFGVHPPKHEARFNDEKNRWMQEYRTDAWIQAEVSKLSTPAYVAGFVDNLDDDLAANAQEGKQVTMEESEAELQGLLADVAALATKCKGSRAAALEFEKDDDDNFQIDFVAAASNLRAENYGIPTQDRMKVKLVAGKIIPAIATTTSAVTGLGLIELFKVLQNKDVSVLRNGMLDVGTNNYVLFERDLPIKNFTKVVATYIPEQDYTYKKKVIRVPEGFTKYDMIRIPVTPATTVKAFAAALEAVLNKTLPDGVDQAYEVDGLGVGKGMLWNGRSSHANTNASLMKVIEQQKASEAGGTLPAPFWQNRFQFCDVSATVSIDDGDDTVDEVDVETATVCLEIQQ

[3] = molecular target: AMP-activated protein kinase, AMPK (Homo sapiens) (UniProt P54646+O43741+P54619+Q9UGJ0+Q9Y478+Q13131+Q9UGI9); experiment: AMP-dependent Kinase enzyme assay. An in vitro enzyme assay that detects ADP turnover that is directly proportional to AMPK activity. This uses naive AMPK that is activated during the assay with MK-8722; type: functional; conditions: 30 µM
[4] = molecular target: Sialic acid-binding Ig-like lectin 9 (Homo sapiens) (UniProt Q9Y336); experiment: Hs-Siglec9 ALPHAscreen SOP 20170721; conditions: 10 µM
Sialic acid-binding Ig-like lectin 9 (Homo sapiens), sequence (Q9Y336 whole entry): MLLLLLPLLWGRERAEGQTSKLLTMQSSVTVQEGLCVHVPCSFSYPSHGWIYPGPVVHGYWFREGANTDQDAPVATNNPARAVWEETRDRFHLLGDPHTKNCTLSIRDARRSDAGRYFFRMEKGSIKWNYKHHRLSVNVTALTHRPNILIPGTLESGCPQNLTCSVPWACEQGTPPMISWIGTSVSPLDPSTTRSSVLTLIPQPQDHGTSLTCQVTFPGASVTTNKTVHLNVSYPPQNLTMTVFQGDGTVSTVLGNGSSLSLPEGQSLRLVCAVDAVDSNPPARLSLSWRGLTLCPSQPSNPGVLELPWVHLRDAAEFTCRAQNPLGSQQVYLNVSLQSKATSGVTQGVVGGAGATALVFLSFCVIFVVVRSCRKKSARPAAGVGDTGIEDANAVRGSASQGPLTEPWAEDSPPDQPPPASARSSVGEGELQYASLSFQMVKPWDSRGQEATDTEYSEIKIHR

[5] = tested on: Trypanosoma cruzi; experiment: Trypanosoma cruzi phosphomannomutase and mannose-1-phosphate guanylyltransferase assay; type: functional; conditions: 10 µM
[6] = molecular target: T2, Arginase-2, mitochondrial (Homo sapiens) (UniProt P78540); experiment: in vitro enzyme assay to detect the production of urea directly proportional to the activity of Arginase II; type: functional; conditions: 33.3 µM; note: in the data most compounds retested in dose-response had high values
T2 sequence (whole entry): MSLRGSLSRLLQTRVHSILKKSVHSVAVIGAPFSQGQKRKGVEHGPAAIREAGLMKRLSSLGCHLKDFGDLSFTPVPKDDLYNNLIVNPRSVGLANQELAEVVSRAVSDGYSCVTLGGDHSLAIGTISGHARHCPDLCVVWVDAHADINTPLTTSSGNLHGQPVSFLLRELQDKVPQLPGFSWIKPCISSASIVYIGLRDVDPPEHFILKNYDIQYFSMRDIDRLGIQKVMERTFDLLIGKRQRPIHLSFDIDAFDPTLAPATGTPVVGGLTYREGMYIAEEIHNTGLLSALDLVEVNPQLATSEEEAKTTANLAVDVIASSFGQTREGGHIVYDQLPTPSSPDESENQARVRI

[7] = molecular target: T3, Proteasome subunit beta (Trypanosoma cruzi) (UniProt O96673); experiment: Trypanosoma cruzi proteasome chymotrypsin-like activity (TcProtChymo) assay.; note: in the data most compounds retested in dose-response had high values; type: functional; conditions: 9.37 µM
T3 sequence (whole entry): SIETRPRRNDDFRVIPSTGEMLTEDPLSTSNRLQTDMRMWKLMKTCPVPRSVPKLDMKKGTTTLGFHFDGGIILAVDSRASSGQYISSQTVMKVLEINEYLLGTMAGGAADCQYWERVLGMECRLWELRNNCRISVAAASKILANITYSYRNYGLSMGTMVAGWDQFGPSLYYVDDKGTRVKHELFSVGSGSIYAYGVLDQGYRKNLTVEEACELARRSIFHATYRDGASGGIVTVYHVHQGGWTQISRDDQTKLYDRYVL

[8] = species on record: Homo sapiens; experiment: To identify inhibition of the IFN signalling (Jak-Stat) pathway via expression of an eGFP reporter gene under the control of an IFN-stimulated response element (ISRE) containing MxA promoter.; type: functional; conditions: 30 µM
[9] = molecular target: T4, Tyrosyl-tRNA synthetase, putative (Trypanosoma cruzi (strain CL Brener)) (UniProt Q4DSP6); experiment: Trypanosoma cruzi tyrosyl tRNA synthetase (TcYRS) _High Tyrosine SOP; type: functional; conditions: 30 µM; note: in the data most compounds retested in dose-response had high values
T4 sequence (whole entry): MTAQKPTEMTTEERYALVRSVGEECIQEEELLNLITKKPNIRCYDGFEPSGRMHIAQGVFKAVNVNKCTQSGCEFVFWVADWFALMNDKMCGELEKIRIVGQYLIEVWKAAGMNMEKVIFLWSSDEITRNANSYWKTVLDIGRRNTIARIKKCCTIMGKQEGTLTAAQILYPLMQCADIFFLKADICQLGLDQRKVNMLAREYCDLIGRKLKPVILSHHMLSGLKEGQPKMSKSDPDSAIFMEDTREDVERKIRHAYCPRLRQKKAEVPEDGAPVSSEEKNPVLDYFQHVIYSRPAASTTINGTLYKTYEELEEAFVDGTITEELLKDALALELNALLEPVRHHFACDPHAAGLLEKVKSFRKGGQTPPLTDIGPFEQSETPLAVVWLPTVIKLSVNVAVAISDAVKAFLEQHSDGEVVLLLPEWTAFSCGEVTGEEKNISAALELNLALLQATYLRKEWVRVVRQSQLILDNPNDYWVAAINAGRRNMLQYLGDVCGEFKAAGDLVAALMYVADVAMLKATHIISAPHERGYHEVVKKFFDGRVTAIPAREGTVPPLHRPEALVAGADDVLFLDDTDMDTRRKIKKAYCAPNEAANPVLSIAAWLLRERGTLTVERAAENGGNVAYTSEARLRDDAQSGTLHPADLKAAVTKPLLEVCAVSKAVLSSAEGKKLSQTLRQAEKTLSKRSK

[10] = molecular target: T4, Tyrosyl-tRNA synthetase, putative (Trypanosoma cruzi (strain CL Brener)); experiment: Trypanosoma cruzi tyrosyl tRNA synthetase (TcYRS) SOP; type: functional; conditions: 30 µM
[11] = molecular target: Chromo domain-containing protein 1 (Saccharomyces cerevisiae (strain ATCC 204508 / S288c) (Baker's yeast)) (UniProt P32657); experiment: ScCHD-1 Enzyme Inhibition Assay; type: functional; conditions: 30 µM; note: in the data most compounds retested in dose-response had high values
Chromo domain-containing protein 1 (Saccharomyces cerevisiae (strain ATCC 204508 / S288c) (Baker's yeast)), sequence (P32657 whole entry, the tested form may be a part): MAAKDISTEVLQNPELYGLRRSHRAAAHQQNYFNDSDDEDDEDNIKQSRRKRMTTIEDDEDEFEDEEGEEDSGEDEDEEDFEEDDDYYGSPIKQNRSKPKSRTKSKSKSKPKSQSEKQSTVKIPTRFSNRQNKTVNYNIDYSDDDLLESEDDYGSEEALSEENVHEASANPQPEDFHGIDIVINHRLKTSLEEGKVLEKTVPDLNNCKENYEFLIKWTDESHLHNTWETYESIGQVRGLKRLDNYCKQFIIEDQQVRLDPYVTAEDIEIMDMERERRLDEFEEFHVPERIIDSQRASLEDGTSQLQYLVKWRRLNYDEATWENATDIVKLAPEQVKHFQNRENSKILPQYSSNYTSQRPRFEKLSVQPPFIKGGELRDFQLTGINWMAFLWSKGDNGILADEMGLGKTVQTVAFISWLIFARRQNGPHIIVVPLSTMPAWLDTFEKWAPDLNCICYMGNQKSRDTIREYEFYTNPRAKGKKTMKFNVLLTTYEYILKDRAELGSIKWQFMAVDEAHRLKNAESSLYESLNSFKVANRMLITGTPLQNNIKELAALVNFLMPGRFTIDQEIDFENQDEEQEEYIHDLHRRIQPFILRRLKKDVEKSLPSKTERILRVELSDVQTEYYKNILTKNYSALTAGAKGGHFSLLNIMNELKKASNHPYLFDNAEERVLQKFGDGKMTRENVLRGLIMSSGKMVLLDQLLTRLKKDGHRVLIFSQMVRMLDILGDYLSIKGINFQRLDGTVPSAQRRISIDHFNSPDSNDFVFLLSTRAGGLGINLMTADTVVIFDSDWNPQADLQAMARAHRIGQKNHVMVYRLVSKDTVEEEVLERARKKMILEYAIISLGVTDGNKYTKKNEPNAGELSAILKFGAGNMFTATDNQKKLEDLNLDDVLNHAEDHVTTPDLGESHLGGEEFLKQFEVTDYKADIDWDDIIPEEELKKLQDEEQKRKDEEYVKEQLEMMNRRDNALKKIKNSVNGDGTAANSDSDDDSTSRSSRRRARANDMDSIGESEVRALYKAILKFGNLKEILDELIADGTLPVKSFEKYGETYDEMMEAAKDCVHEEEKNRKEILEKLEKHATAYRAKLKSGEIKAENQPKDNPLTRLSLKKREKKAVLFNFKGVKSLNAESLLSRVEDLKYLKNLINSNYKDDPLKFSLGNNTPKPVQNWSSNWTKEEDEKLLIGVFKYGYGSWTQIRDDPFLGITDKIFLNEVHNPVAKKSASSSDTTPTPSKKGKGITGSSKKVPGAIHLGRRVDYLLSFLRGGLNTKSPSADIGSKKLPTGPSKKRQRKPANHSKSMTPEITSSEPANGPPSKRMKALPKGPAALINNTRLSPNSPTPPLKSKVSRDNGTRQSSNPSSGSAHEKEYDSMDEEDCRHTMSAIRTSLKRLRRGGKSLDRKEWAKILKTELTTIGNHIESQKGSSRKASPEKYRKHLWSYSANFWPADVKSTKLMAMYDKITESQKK

Compound	Percent Effect [1]	Percent Effect [2]	Percent Effect [3]	Percent Effect [4]	Percent Effect [5]	Percent Effect [6]	Percent Effect [7]	Percent Effect [8]	Percent Effect [9]	Percent Effect [10]	Percent Effect [11]
O=C(CO)N1C[C@H]2CC[C@@H]1CN(C1Cc3ccccc3C1)C2	-5.84%	5.41%	-17.8%	-1.59%	-1.86%	1.74%	5.75%	3.96%	1.07%	8.64%	-4.67%
CN(C)Cc1nc(C(C)(C)NC(=O)C2CC(=O)N(CC3CC3)C2)no1 (stereo unspecified)	-8.14%	5.41%	0.168%	2.33%	-3.44%	3.14%	-3.77%	22.2%	1.98%	1.22%	4.96%
O=C(NCCc1ccc(Cl)s1)NCc1nnc2n1CCC2	-5.75%	18.4%	-1.91%	-9.75%	-6.07%	-3.96%	15.5%	4.94%	4.43%	11.1%	-7.66%
Cc1csc(C2CCCN(C(=O)c3cnc4n[nH]c(C)c4c3)C2)n1 (stereo unspecified)	-3.7%	10.8%	-5.48%	6.11%	2.36%	-2%	2.7%	16.8%	7.39%	18.5%	-8.83%
CS(=O)(=O)NCc1nnc2n1CCN(Cc1cccs1)C2	-3.62%	2.7%	7.63%	-1.91%	0.684%	-3.5%	13.5%	6.95%	5.41%	12.8%	3.73%
CCOCC(=O)N1C[C@@H](O)[C@H](N(C)Cc2ccc(OC)cc2)C1	-3.53%	4.05%	6.78%	3.17%	-1.19%	0.232%	9.05%	6.37%	5.38%	9.09%	-14.5%
Cc1cc(C)nc(Nc2cc(C3CCCN(C)C3)nc(C)n2)n1 (stereo unspecified)	-3.56%	9.46%	-3.72%	6.27%	1.19%	-1.62%	9.2%	1.68%	4.3%	11.7%	-18.4%
CN(C(=O)c1ccccn1)c1nc2c(s1)CCc1c-2cnn1C	-3.06%	52.7%	11%	-2.4%	4.94%	-4.41%	11.5%	16.9%	-4.3%	1.3%	-15.7%
Cc1cc(C2CCCN2C(=O)c2cc3c(s2)CCC3)on1 (stereo unspecified)	-6.23%	5.26%	2.83%	3.1%	6.58%	-1.92%	14.4%	-0.279%	0.49%	4.88%	-7.02%
CCn1cnnc1CNC(=O)N1CCN(c2nc(C)c(C)s2)CC1	-8.34%	10.4%	-7.32%	12.2%	4.68%	-4.27%	0.676%	-2.89%	5.83%	19.5%	-9.23%
CCSc1cc(C(=O)NCc2ccccc2O)ccn1	-5.37%	0%	5.33%	-0.329%	7.05%	-0.909%	12.2%	44.3%	3.23%	5%	-5.04%
